An excerpt weighted towards active compounds, which were near 28% of everything screened.
CYP2C19 act: human CYP2C19 activators, primary screen, biochemical, luminescence. 96,000 tested, under 10 active. activation factor at 5 µM. recombinant CYP2C19, luciferin-H EGE luminescence; hits give high values; 0 = fully inhibited enzyme, 1 = untreated enzyme;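 active = activation factor of at least 2 at 5 µM in the primary screen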;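 also: 0 = wells with 2.5 mM tranylcypromine and 1 = vehicle-only wells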
hDAT+cocaine: changed hDAT dopamine uptake under cocaine IC80, either direction, primary screen, cocaine antagonist project, cell-based, LLC-PK1 hDAT, [14C]-dopamine uptake, MLSMR; Sodium-dependent dopamine transporter (Homo sapiens), Q01959; 110,000 compounds, 1.3% hits; AID 449768, 2010; B-score at 10 µM; LLC-PK1 hDAT cells, [14C]-dopamine uptake with cocaine IC80; actives deviate in either direction;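 active = Z score or B-score, a plate-position-corrected score, falls beyond the plate's 99.7% confidence bounds, in either direction; inactive = both scores lie inside the 99.7% bounds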;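 also: scored against the spread of the other compound wells on the same plate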
D1 allo mod: D1 CRE-luciferase signal change, two-sided – cell-based, HEK293 D1, dopamine EC30, D1 allosteric modulator project, primary screen; D(1A) dopamine receptor (Homo sapiens), P21728; dopamine EC30 potentiation; actives deviate in either direction; B-score at 10 µM; 58,000 compounds, 5.9% hits;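 active = luminescence count or its row- and column-corrected plate score outside the 99.7% band of the plate's sample wells, on either side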
CYP2C19 inh: blockers of cytochrome P450 2C19 activity – biochemical, luminescence, ADME assay, primary screen. P33261. CYP2C19 Supersomes, luciferin-H EGE luminescence, 30 min. inhibition, % at 5 µM. 96,000 compounds, 21% hits;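 active = CYP2C19 inhibition above a set limit at 5 µM in the primary screen, cut at about 50% in these data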;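 also: plate controls were negative control wells for no effect and 2.5 mM tranylcypromine positive control for full effect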
CYP2C9 inh: blockers of cytochrome P450 2C9 activity – biochemical, luminescence, ADME assay, primary screen | P11712 | CYP2C9 Supersomes, luciferin-H conversion | inhibition, % at 5 µM | 96,000 compounds, 20% hits;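 active = blocking of liver enzyme CYP2C9 beyond about 50% at 5 µM, limit read from the data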
Target sequence (P11712 whole entry, looked up): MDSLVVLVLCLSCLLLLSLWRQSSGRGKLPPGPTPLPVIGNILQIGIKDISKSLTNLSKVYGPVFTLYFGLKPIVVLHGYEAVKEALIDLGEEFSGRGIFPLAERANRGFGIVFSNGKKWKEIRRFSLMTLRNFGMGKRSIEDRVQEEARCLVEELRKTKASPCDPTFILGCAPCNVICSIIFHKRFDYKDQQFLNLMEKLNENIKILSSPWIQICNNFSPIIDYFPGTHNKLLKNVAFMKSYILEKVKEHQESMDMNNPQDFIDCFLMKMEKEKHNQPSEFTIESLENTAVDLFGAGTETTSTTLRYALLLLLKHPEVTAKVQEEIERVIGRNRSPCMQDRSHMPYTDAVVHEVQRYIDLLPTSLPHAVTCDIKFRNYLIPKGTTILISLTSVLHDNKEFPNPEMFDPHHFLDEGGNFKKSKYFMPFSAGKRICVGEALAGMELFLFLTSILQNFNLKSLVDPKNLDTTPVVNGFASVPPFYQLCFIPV
CYP2C9 activ: human CYP2C9 activators, primary screen, biochemical, luminescence; recombinant CYP2C9, luciferin-H conversion; hits give high values; factor 1 = untreated enzyme, 0 = blocked; activation factor at 5 µM; AID 1024, 2008; Cytochrome P450 2C9 (Homo sapiens), P11712; 96,000 compounds, 1.4% hits;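 active = activation factor of 2 or more for CYP2C9 at a 5 µM dose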;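 also: 0 = sulfaphenazole-blocked wells and 1 = vehicle-only wells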
* marks the source's active call; other numbers are inactive results; . = no result shown.

SMILES	CYP2C19 act	hDAT+cocaine	D1 allo mod	CYP2C19 inh	CYP2C9 inh	CYP2C9 activ
COc1cccc(NC(=O)c2oc3ccccc3c2NC(=O)c2ccc3c(c2)OCO3)c1	0.9	0.695	0.84	5.1	39.3	0.6
O=C(NCc1ccco1)c1cccc2ccccc12	0.8	-0.806	-0.0524	24.1	-203.2	3*
Cn1c(=O)c2c(nc(CN3CCN(Cc4ccccc4)CC3)n2Cc2ccc(Cl)cc2)n(C)c1=O	0.7	1.02	-0.336	32.9	50.8*	0.5
Cc1ccc(-n2c(SCC(=O)Nc3ccc4c(c3)OCCO4)nnc2-c2ccco2)cc1	0.6	1.43	-0.652	38.2	-2.9	1
O=C(CCNS(=O)(=O)c1cccc2nsnc12)Nc1ccc2c(c1)OCCO2	0.9	-0.595	-0.621	10.4	36.8	0.6
Cn1c(=O)oc2cc(S(=O)(=O)NCc3ccccn3)ccc21	0.8	0.319	-0.7	24.2	-4.8	1
CN(C(=O)c1ccncc1)C1CC(C)(C)N(O)C(C)(C)C1	0	-0.695	-0.416	96.1*	8.4	0.9
O=c1c2ccccc2nc(-c2ccccc2)n1CCCn1ccnc1	0.3	-0.554	0.34	71.6*	69.7*	0.3
COc1ccc(Cl)cc1C(=O)NC(=S)Nc1cc(-c2nc3ccccc3[nH]2)ccc1C	.	0.777	.	.	.	.
COC(=O)[C@@H]1C[C@@H]2CC[C@@H](O)C[C@@H]2N1Cc1ccccc1OS(=O)(=O)c1ccc(C)cc1	.	1.52	.	.	.	.
Cc1cccc2nc(CSCc3ccco3)cn12	0.4	-0.0825	-2.19	63.8*	0.4	1
COCCn1nnnc1C(CC(C)C)N1CCN(c2ccccc2)CC1 (stereo not drawn)	.	-0.208	.	.	.	.
Cc1cc(-c2nc3cccnc3s2)ccc1NS(=O)(=O)c1ccc2c(c1)OCCO2	0.7	1.1	.	30.6	96.2*	0
CC(C)CC(=O)N1CCN(C(=O)CCC2CCCC2)CC1	0.8	0.325	0.638	19.9	7.6	0.9
CCCn1cnc2cc(NCc3cccc(OC)c3O)ccc21	0.1	1.61	0.233	86.5*	58.4*	0.4
CCc1ccc2[nH]c(=O)c(CN(Cc3ccccc3OC)C(=O)Nc3ccccc3OC)cc2c1	1.3	0.0129	.	-28.4	93.4*	0.1
Cc1cccc(C)c1NC1=NC2(CCCCC2)N=C(N)N1	1.1	0.00228	1.15	-6.3	-0.6	1
CC(C)(C)C(=O)NCCc1nc(-c2ccccc2)no1	.	1.15	.	.	.	.
COC(=O)c1c(-c2ccc(F)cc2)noc1N	0.9	-0.469	-0.425	7.7	3.6	1
CCOCCCn1c(SCC(=O)Nc2ccc(C(N)=O)cc2)nc2ccccc2c1=O	0.4	0.744	0.0185	55.7*	17.6	0.8
CCCCNS(=O)(=O)c1ccc(OC)c(C)c1	.	0.886	.	.	.	.
Nc1nc2ccc(N3CCOCC3)cc2s1	0.9	0.894	-2	11.1	8.3	0.9
O=C(CSc1nc(-c2ccc(F)cc2)cs1)NC(=O)NCc1ccco1	1	-1.09	0.193	2.5	-62.8	1.6
COc1ccccc1NC(=O)CSc1nc(N)cc(N)n1	0.3	-0.57	1	71.5*	-73.0	1.7
CCOc1cc(/C=N/NC(=O)c2ccncc2)ccc1OC(=O)c1ccc([N+](=O)[O-])cc1	1	-0.00876	.	-2.6	8.6	0.9
SMILES	CYP2C19 act	hDAT+cocaine	D1 allo mod	CYP2C19 inh	CYP2C9 inh	CYP2C9 activ
COCCCNC(CC(=O)Nc1ccc(N(C)C)cc1)C(=O)O (stereo not drawn)	.	.	-0.642	.	.	.
O=C1c2ccccc2C(Nc2cccnc2)N1Cc1ccc2c(c1)OCO2 (stereo not drawn)	0.4	1.65	1.55	57.0*	29.2	0.7
O=C(O)C1CC=CCC1C(=O)Nc1cccc(C(=O)N2CCCCC2)c1 (stereo not drawn)	1.2	0.0381	-1.12	-19.9	-27.2	1.3
CCn1c(SCCC(=O)O)nnc1-c1cccnc1	1	-0.124	.	-1.1	5.5	0.9
COC(=O)c1cc2ccc(OC)c(OC)c2c(=O)s1	0.4	-1.21	.	56.7*	26.6	0.7
C[C@@H]1CC=C[C@H]2[C@H]1C(=O)N(Cc1ccccc1)[C@H]2c1ccc2ccccc2c1Br	.	-0.0102	.	.	.	.
CN(C)c1ccc(NC(=O)CCCc2ccccc2)cc1	0	0.408	-1.93	100.0*	48.7	0.5
Cc1ccc(-n2c(C)nnc2SCC(=O)Nc2ccccc2)cc1	.	0.37	.	.	.	.
COc1ccc(CN(C(=O)c2ccc3c(c2)OCCO3)C(C(=O)NC2CCCCC2)c2ccc3ncccc3c2)cc1 (stereo not drawn)	0.4	0.531	.	62.1*	26.8	0.7
CC(C)(C)C(=O)C(CO)(Oc1ccc(Cl)cc1)n1cncn1 (stereo not drawn)	0.1	0.00155	0	92.8*	76.7*	0.2
COc1ccc(-c2c(-c3ccsc3)oc3ccc(N4CCOCC4)cc23)cc1	.	-0.0355	.	.	.	.
CC(=O)Nc1ccc(OC(=O)c2ccco2)cc1	.	-1.39	.	.	.	.
Cc1ccc(-c2c3c(nc4sc(C(N)=O)c(N)c24)CCC3)cc1	0.9	-0.0104	.	5.3	39.2	0.6
O=C1N/C(=N\N=C\c2cccnc2)SC1Cc1ccc(SC(F)F)cc1 (stereo not drawn)	1	2.29	.	2.3	52.8*	0.5
CCOC(=O)C1=C(C)NC(C)=C(C(=O)OCC)C1c1ccc(OC)cc1	0.3	1.59	.	69.5*	88.4*	0.1
COc1ccc(N(CC(=O)NCCC2=CCCCC2)S(C)(=O)=O)cc1	0.4	1.06	.	56.9*	68.9*	0.3
Cc1cc(N2CCCC2=O)cc(C)c1S(=O)(=O)NCCOc1ccc(C(C)(C)C)cc1	.	-2.77*	.	.	.	.
O=C(NCc1cccc(F)c1)c1noc2c1CCCC2	1	-0.809	0.192	-1.9	7.9	0.9
CCN(c1ccc2c(c1)OCO2)S(=O)(=O)c1cc(Br)cc2c1N(C(C)=O)CC2	0.4	-0.211	.	56.0*	-42.9	1.4
Cc1ccc(C2=CC(c3ccc(N(C)C)cc3)n3nnnc3N2)cc1 (stereo not drawn)	0.2	.	0.0216	78.1*	65.0*	0.3
CC(=O)Nc1ccc(NC(=O)CN(c2ccccc2Cl)S(C)(=O)=O)cc1	0.9	-0.242	0.579	14.1	-2.4	1
CC1=C(C)NC(=S)SC1	1.1	-1.29	-1.16	-5.8	-8.6	1.1
FC(F)(F)COc1nc(OCC(F)(F)F)nc(N2CCN(c3ccccc3)CC2)n1	1	-0.405	-0.17	1.7	30.3	0.7

Source: PubChem (several laboratories)
